Assay outcomes (PubChem)
HP1b binding inh – blocks HP1-beta chromodomain binding to methylated histone tails | Potency, µM (titrated, usually from 114 µM), for inactives: top-dose activity change, negative = inhibition, actives largely listed as inhibitors | AlphaScreen HP1-beta / biotin-H3K9me3 peptide binding | actives 0.56% (n = 390,000) | AID 540317; note: nearly all actives have a fitted effect of over 70% in size
Target sequence (P83916 whole entry, looked up): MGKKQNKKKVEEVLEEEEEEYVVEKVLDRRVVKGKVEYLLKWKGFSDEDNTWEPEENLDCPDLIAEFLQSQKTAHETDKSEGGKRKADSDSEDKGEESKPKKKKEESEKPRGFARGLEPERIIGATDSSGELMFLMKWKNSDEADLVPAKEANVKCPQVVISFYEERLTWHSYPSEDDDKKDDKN
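AlphaScreen: HP1-beta (50 nM) preformed 30 min with biotin-H3(1-18)K9me3 peptide (50 nM) in PBS pH 7.4, 0.01% Tween-20. Compound added for 30 min at RT, then streptavidin donor/nickel chelate acceptor beads (10 ug/mL) for 30 min.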
G9a block – G9a (human) methyltransferase inhibition; Q96KQ7; Potency, µM (series often up to 102 µM), for inactives: at the top dose activity, negative = inhibition, actives largely listed as inhibitors; G9a H3K9 monomethylation, AlphaScreen, 2 h; actives 8.8% (n = 350,000); note: % is set by controls: 0 for no effect and ±100 for the full control effect; nearly all actives have a fitted effect of over 75% in size
Target sequence (Q96KQ7 913-1193 limits assumed): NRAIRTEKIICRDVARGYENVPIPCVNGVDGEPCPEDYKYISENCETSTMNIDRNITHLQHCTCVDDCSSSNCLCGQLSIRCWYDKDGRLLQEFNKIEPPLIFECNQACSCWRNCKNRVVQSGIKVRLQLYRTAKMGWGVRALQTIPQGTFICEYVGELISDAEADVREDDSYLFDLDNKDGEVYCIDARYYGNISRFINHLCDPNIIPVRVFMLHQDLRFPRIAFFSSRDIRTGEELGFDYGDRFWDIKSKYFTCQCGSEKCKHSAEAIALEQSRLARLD
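Signal arises when biotinylated H3K9 peptide, once monomethylated, bridges streptavidin donor and antibody-captured acceptor beads. Enzyme at 20 nM was preincubated 15 min with test compounds; peptide 500 nM and SAM 20 uM then reacted for 2 h.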
JMJD2A Tudor inh – inhibitors of human JMJD2A Tudor domain | Potency, µM (series often up to 114 µM), inactives show at the highest dose activity change, negative = inhibition, most hits filed as inhibitors | AlphaScreen JMJD2A-Tudor / H3K4me3 peptide binding | O75164 | actives 4.4% (n = 390,000); note: % is set by controls: 0 for no effect and ±100 for the full control effect; nearly all actives have a fitted effect of over 50% in size
PLK1 PBD inh – blocks phosphopeptide binding to human PLK1 polo-box domain. P53350. Plk1 PBD binding of FITC phosphopeptide, fluorescence polarization. Potency, µM, for inactives: max response, negative = inhibition, most hits filed as inhibitors. actives 2.8% (n = 360,000); note: series mostly up to about 57 µM; % is set by controls: 0 for no effect and ±100 for the full control effect; nearly all actives have a fitted effect of over 65% in size
Sfp PPTase inh – inhibitors of Bacillus subtilis Sfp phosphopantetheinyl transferase | Biochemical Sfp PPTase activity, qHTS | Potency, µM, for the others: largest response in the series, negative = inhibition, usual class: inhibitors | actives 3.5% (n = 310,000) | AID 1490;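 note: the enzyme is Sfp with the accession as filed and its product quenches rhodamine fluorescence; 0% = enzyme reaction without inhibitor and -100% = no enzyme wells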
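Step 1, compound plus 15 nM Sfp-PPTase, 15 min, room temperature. Step 2, add rhodamine-CoA (5 uM) and BHQ-2-YbbR (12.5 uM). Step 3, read 525/598 nm fluorescence at 0 and 30 min.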
BAZ2B block – BAZ2B (human) inhibition; Q9UIF8; AlphaScreen BAZ2B-H3K14Ac peptide displacement; Potency, µM (series often up to 114 µM), without a hit: top-dose activity change, negative = inhibition, most hits filed as inhibitors; actives 4.4% (n = 360,000); note: % is set by controls: 0 for no effect and ±100 for the full control effect; nearly all actives have a fitted effect of over 60% in size
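Inhibition is scored as reduced AlphaScreen emission. The BAZ2B/b-H3(5-23)K14Ac complex (50 nM each) in PBS pH 7.4, 0.01% Tween-20 meets compound (up to 110 uM) for 30 min at RT before bead addition.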
* hit, by the source's call; [ ] = another dose, or the depositor's remark. Compounds with a hit are over-represented: about 12% of the library has one in this group of screens. Calls come from the whole dose curve; as a rule, active = well fitted curve in the direction sought with a large enough effect; inconclusive = small, poorly fitted or top-dose-only effect, or another doubt; inactive = no such curve, though single readings can be large; an effect the other way counts as inactive or inconclusive. Potency is the fitted concentration of half-maximal effect.

Cc1onc(-c2ccccc2)c1-c1csc(COc2ccccc2)n1 was read as HP1b binding inh 198%, G9a block 429%, JMJD2A Tudor inh 152%, PLK1 PBD inh -1%, Sfp PPTase inh -7% and BAZ2B block 87%.
Screening CCNc1c(N)c(=O)oc2ccccc12 returned HP1b binding inh 0%, G9a block 5%, JMJD2A Tudor inh -14%, PLK1 PBD inh 0%, Sfp PPTase inh -3% and BAZ2B block -2%.
`CCOC(=O)C1=C(C)N=C2c3ccccc3C(=O)C2C1c1ccc(Cl)cc1` (stereo unspecified) gave HP1b binding inh inconclusive, G9a block 40µM*, JMJD2A Tudor inh 40µM*, PLK1 PBD inh -8%, Sfp PPTase inh 20% and BAZ2B block 13µM*.
C[n+]1cnn2c1SCC1(COC1)C2 was read as HP1b binding inh 4%, G9a block 35µM*, JMJD2A Tudor inh 25µM*, PLK1 PBD inh 8%, Sfp PPTase inh 3% and BAZ2B block -2%.
N#Cc1cccc(NC(=O)N2CCC3(CC2)CCN(C(=O)c2cccc(F)c2)CC3)c1 was read as G9a block 2%[12.7 µM] and Sfp PPTase inh 14%.
COc1ccc(C(=O)Nc2ccccc2C(=O)NC(Cc2ccc(O)cc2)C(=O)NNC(=O)c2ccncc2)cc1 (stereo unspecified) was read as HP1b binding inh 20%, G9a block 1.4µM*, JMJD2A Tudor inh -12%, PLK1 PBD inh -23%, Sfp PPTase inh -3% and BAZ2B block inconclusive.
`Cc1ccccc1CC1(CO)CCCN(C(=O)c2ccc3ncccc3c2)C1` (stereo unspecified) gave HP1b binding inh -2%, JMJD2A Tudor inh 8.9µM*, PLK1 PBD inh 2.7µM*, Sfp PPTase inh -3% and BAZ2B block 1%.
For O=C(CN1CCc2[nH]c3ccccc3c2C1)N1CCCCC1 the results were HP1b binding inh 11%, G9a block 16%[12.7 µM], JMJD2A Tudor inh -19%, PLK1 PBD inh 2%, Sfp PPTase inh 6% and BAZ2B block -34%.
`Cc1cccc(OCC(=O)Nc2cccc(OCc3cc(=O)n4cccc(C)c4n3)c2)c1` gave HP1b binding inh 25%[57 µM], G9a block 10%[59 µM], JMJD2A Tudor inh -21% and BAZ2B block 9%.
Screening CCCOc1ccc(Cl)cc1CN1CCOCC1 returned HP1b binding inh 33%, G9a block -17%[59 µM], JMJD2A Tudor inh inconclusive, PLK1 PBD inh 1%, Sfp PPTase inh -8% and BAZ2B block 2%.
O=C(COc1ccc2ccccc2c1)NN1C(=O)c2ccccc2C1=O was read as HP1b binding inh 10%, G9a block -1%[59 µM], JMJD2A Tudor inh 89µM*, PLK1 PBD inh 27µM*, Sfp PPTase inh 7% and BAZ2B block 9%.
Screening CCOc1cc(C(=O)Nc2ccc3c(c2)OCO3)ccc1OC(F)F returned HP1b binding inh 14%, G9a block -26%[59 µM], JMJD2A Tudor inh 0%, PLK1 PBD inh 0%, Sfp PPTase inh 9% and BAZ2B block 1%.
COc1cnc(-c2ccccn2)nc1Oc1ccc(Cl)cc1 was read as HP1b binding inh 13%, JMJD2A Tudor inh -31%, PLK1 PBD inh -11%, Sfp PPTase inh 2% and BAZ2B block 32µM*.
Screening O=C(O)CSc1nnc(CSc2nc3ccccc3s2)n1-c1ccccc1 returned HP1b binding inh 46%, G9a block 35µM*, JMJD2A Tudor inh 2%, PLK1 PBD inh 3%, Sfp PPTase inh 24% and BAZ2B block -9%.
For N#CCCCN1C(=O)C(=C(C#N)C#N)c2ccccc21 the results were HP1b binding inh 41%, G9a block inconclusive, JMJD2A Tudor inh -25%, PLK1 PBD inh 5.3µM*, Sfp PPTase inh -18% and BAZ2B block -29%.
CC[C@]12c3[nH]c4cc(-c5ccco5)ccc4c3CCN1C(=O)[C@@H](CC(=O)NCc1ccco1)C[C@@H]2C(=O)N1CCN(C(=O)C2CC2)CC1 was read as HP1b binding inh -3%, JMJD2A Tudor inh inconclusive and PLK1 PBD inh inconclusive.
For O=C(CN1CCN(S(=O)(=O)c2ccc(Br)cc2)CC1)N/N=C/c1ccc(Br)s1 the results were HP1b binding inh -5%, G9a block 3%[59 µM], JMJD2A Tudor inh -35%, PLK1 PBD inh 24µM*, Sfp PPTase inh 3% and BAZ2B block inconclusive.
`C(=C\c1sc(Nc2ccccc2)n[n+]1-c1ccccc1)/c1ccccc1` gave HP1b binding inh inconclusive, JMJD2A Tudor inh 56µM* and PLK1 PBD inh inconclusive.
CCOC(=O)c1ccc(NC(=S)Nc2cccc(N)n2)cc1 was read as HP1b binding inh -5%, G9a block -30%, JMJD2A Tudor inh -12%, PLK1 PBD inh -17%, Sfp PPTase inh 8.9µM* and BAZ2B block -31%.
Screening CCCN(CCC)CCCNC(=O)c1cc2c(=O)oc3ccc(C)cc3c2s1 returned HP1b binding inh 17%, G9a block -2%[59 µM], JMJD2A Tudor inh -18% and BAZ2B block -14%.
CO[C@H]1[C@@H](OC(N)=O)[C@H](O)[C@@H](Oc2ccc3c(O)c(NC(=O)c4ccc(O)c(CC=C(C)C)c4)c(=O)oc3c2C)OC1(C)C was read as G9a block 35%[21.5 µM] and Sfp PPTase inh 16%.
`Cc1cccc(N2C(=O)C3C4C=CC(C5CC45)C3C2=O)n1` (stereo unspecified) gave HP1b binding inh 17%, G9a block 33%, JMJD2A Tudor inh -5%, PLK1 PBD inh 1%, Sfp PPTase inh 12% and BAZ2B block -17%.
Screening CN=C1NN=C(c2cc(C)n(-c3ccc(Cl)cc3)c2C)CS1 returned HP1b binding inh -15%, G9a block 32µM*, JMJD2A Tudor inh inconclusive, PLK1 PBD inh -29% and Sfp PPTase inh 35µM*.
Screening CC(C)c1nc(N2CCN(C(=O)c3ccccc3)CC2)c(C#N)c2c1COC(C)(C)C2 returned HP1b binding inh 13%, G9a block inconclusive, JMJD2A Tudor inh -36%, PLK1 PBD inh -3%, Sfp PPTase inh -22% and BAZ2B block -30%.
N#Cc1ccccc1OCC(=O)N1CCN(c2ccccc2F)CC1 was read as HP1b binding inh 72%, G9a block 41%[59 µM], JMJD2A Tudor inh inconclusive and BAZ2B block 32%.
COc1cccc(CC2CC(=O)N(c3ccc4c(C)cc(=O)oc4c3)C2=O)c1 (stereo unspecified) was read as HP1b binding inh 48%, G9a block -3%[59 µM], JMJD2A Tudor inh -2%, PLK1 PBD inh -7%, Sfp PPTase inh -13% and BAZ2B block -7%.
`COc1cccc(C2C(C(C)=O)=C(O)C(=O)N2Cc2ccco2)c1` (stereo unspecified) gave HP1b binding inh inconclusive, G9a block -3%[12.7 µM], JMJD2A Tudor inh inconclusive, PLK1 PBD inh 24µM*, Sfp PPTase inh -18% and BAZ2B block inconclusive.
O=C(CCCn1c(=O)oc2ccccc21)N1CCc2ccccc2C1 was read as HP1b binding inh 37%, G9a block -28%, JMJD2A Tudor inh -3%, PLK1 PBD inh -16%, Sfp PPTase inh 3% and BAZ2B block 0%.
